Measurements reported in the supplement of paper PMC10849652.
About 8,800 targets were measured; listed, in parts, are those with a hit and a random draw of the rest. About 0.5% of all pairs of compound and target were hits.

Columns and labels:
Test in all cases: log2 fold change, soluble protein after heating vs DMSO (PISA); higher = thermal stabilisation; K562 lysate, 10 uM; active = over 0.2 and 3.5 SD of the protein, either way, in both replicates (recomputed)
[1] = compound: C1=CC=C(C=C1)[C@H](COC2=CC3=C(C=C2)NC(=O)N3)NC(=O)C4=CC=CN(C4=O)CC5=CC(=C(C=C5)F)F
In short: (§1)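 A 30 min treatment with 10 μM compound was applied to crude K562 extract at 1 mg/mL protein in PBS pH 7.4 with 1 mM MgCl2. Heating for 3 min spanned 48°C-58°C, after which aliquots were pooled, adjusted to 0.5% NP-40 at 4°C and spun at 21,000xg for 90 min. TMTpro 16plex LC-MS/MS of the supernatant, with channel sums equalised, gave values recorded as log-two fold change in thermal stability against solvent controls, from duplicates.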

[2] = compound: CC1=C(SC2=C1C(=N[C@H](C3=NN=C(N32)C)CC(=O)N)C4=CC=C(C=C4)Cl)C
In short: as §1

[3] = compound: CC1=C2C(=CC=C1)N=C(N(C2=O)C3=CC=CC=C3C)CN4C=NC5=C(N=CN=C54)N
In short: as §1

[4] = compound: Cc1sc2c(c1C)C(c1ccc(Cl)cc1)=N[C@@H](CC(=O)OC(C)(C)C)c1nnc(C)n1-2
In short: as §1

[5] = compound: c1ccc([C@@H]2C[C@H]2NC2CCNCC2)cc1
In short: as §1

Measured: log2 fold change

FTL (UniProt P02792)
UniProt P02792, sequence (P02792 whole entry, looked up): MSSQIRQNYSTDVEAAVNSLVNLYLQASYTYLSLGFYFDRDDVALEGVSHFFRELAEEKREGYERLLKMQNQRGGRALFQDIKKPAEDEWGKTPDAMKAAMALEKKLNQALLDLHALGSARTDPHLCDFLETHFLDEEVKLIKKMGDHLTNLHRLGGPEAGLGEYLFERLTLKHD
inactive: [1] -0.067 | [2] 0.127 | [3] -0.034 | [4] -0.03 | [5] -0.031

FANCD2 isoform 1 (UniProt Q9BXW9)
UniProt Q9BXW9, sequence (Q9BXW9 whole entry, looked up): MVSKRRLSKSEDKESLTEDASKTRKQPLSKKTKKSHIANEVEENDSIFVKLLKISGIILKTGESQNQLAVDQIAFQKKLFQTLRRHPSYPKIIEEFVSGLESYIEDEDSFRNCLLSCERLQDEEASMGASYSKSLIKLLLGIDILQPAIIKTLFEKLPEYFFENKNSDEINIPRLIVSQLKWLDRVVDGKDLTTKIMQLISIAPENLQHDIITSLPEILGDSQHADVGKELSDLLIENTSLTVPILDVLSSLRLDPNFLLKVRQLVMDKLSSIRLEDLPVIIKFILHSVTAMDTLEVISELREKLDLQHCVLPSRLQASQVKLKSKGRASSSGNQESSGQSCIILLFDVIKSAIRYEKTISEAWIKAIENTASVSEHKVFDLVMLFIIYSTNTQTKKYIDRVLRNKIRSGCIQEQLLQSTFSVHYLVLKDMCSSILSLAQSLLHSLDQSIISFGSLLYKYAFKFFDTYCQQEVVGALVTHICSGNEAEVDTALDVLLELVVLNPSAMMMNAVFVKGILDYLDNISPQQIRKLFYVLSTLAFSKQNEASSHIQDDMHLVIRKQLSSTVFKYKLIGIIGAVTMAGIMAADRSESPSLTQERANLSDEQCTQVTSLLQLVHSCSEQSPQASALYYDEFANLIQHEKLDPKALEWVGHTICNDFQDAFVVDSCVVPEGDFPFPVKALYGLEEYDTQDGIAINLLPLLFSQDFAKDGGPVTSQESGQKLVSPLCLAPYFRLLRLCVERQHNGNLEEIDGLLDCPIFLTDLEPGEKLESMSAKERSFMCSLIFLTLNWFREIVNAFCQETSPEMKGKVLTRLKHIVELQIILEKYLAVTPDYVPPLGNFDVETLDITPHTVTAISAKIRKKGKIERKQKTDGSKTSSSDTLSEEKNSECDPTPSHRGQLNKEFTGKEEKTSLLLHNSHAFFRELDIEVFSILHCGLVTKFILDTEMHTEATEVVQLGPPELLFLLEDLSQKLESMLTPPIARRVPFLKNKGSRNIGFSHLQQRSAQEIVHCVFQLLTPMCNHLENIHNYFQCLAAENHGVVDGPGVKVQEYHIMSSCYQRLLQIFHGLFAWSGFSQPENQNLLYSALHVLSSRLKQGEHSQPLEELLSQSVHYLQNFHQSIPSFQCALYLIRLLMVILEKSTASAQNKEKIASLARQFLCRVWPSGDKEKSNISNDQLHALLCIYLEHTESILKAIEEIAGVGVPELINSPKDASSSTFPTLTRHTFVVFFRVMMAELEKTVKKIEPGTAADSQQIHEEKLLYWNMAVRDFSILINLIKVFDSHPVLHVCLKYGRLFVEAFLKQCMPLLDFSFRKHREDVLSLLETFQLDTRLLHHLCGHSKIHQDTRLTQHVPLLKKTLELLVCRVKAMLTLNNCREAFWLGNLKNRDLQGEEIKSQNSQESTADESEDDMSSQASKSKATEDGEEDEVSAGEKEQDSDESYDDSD
inactive: [1] -0.002 | [2] 0.039 | [3] 0.012 | [4] -0.018 | [5] -0.054

FASTKD5 (UniProt Q7L8L6)
UniProt Q7L8L6, sequence (Q7L8L6 whole entry, looked up): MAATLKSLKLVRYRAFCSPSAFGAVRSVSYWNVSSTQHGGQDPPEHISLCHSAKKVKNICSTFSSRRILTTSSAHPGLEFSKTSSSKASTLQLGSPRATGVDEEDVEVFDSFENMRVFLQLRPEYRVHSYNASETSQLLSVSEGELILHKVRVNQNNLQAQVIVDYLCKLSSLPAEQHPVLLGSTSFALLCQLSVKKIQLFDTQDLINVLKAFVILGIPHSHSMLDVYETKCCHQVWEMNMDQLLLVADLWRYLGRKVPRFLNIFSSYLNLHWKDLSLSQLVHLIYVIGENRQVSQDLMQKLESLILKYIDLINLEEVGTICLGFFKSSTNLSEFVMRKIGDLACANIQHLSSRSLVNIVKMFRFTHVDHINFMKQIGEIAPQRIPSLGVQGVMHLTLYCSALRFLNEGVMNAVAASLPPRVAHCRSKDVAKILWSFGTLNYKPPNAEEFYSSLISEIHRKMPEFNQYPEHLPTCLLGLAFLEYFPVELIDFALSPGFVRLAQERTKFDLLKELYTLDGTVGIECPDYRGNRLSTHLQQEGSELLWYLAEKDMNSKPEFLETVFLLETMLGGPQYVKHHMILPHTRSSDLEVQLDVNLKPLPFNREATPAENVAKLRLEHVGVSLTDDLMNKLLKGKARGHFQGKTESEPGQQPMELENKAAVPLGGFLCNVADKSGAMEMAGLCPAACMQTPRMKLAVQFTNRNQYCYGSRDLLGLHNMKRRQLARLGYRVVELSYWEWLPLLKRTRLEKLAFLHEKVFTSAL
inactive: [1] -0.168 | [2] -0.056 | [3] -0.024 | [4] -0.002 | [5] 0.133

ELAVL1 isoform 2 (UniProt Q15717)
UniProt Q15717, sequence (Q15717 whole entry, looked up): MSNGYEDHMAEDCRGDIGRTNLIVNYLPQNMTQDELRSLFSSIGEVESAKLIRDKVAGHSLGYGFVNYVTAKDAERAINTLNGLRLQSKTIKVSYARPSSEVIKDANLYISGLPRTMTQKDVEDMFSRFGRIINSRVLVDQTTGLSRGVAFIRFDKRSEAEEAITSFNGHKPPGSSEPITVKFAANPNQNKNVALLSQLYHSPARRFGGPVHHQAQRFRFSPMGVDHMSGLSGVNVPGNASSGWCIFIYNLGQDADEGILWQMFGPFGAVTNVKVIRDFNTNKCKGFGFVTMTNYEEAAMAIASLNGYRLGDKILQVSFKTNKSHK
inactive: [1] -0.038 | [2] 0 | [3] -0.017 | [4] 0.066 | [5] 0.052

FAM83A (UniProt Q86UY5)
UniProt Q86UY5, sequence (Q86UY5 whole entry, looked up): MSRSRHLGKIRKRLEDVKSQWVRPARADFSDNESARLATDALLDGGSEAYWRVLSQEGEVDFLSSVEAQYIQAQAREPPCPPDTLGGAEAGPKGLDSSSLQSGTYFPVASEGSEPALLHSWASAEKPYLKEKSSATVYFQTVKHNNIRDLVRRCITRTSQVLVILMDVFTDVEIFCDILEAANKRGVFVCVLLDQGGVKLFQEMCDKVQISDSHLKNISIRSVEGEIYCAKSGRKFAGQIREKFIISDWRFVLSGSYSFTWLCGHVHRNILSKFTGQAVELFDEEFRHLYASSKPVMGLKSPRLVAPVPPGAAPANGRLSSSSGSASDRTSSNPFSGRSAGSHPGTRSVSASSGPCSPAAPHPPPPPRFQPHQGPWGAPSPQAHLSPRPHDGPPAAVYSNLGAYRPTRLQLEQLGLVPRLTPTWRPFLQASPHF
inactive: [1] 0.065 | [2] -0.023 | [3] 0.063 | [4] 0.11 | [5] -0.039

GAPDH (UniProt P04406)
UniProt P04406, sequence (P04406 whole entry, looked up): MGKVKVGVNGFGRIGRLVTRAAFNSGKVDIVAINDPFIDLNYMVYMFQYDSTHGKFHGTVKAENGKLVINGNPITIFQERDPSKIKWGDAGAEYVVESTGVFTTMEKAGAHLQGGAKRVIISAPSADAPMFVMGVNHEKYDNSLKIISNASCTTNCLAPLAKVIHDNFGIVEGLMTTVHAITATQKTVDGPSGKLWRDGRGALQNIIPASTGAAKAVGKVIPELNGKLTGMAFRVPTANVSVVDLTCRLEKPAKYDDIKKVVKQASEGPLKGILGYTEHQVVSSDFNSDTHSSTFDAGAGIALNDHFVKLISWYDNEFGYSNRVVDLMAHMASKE
inactive: [1] 0.004 | [2] 0.008 | [3] -0.018 | [4] 0.008 | [5] 0.052

FARSB (UniProt Q9NSD9)
UniProt Q9NSD9, sequence (Q9NSD9 whole entry, looked up): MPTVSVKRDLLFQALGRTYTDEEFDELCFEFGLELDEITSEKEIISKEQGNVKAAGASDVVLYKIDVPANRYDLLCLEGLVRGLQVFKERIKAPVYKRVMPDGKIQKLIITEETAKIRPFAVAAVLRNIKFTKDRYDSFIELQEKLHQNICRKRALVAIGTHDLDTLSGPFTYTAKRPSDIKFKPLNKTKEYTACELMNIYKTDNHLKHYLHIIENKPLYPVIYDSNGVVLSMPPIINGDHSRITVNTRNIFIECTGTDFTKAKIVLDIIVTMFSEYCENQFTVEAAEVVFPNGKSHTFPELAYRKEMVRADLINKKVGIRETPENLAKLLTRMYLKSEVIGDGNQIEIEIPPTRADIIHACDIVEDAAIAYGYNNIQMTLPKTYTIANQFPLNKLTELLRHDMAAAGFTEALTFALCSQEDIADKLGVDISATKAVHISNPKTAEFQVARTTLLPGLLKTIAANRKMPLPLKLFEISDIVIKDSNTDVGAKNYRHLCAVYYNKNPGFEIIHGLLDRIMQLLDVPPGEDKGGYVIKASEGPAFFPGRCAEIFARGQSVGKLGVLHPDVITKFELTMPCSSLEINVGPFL
inactive: [1] -0.014 | [2] 0.036 | [3] -0.004 | [4] 0.02 | [5] 0.052

FXR1 (UniProt P51114)
UniProt P51114, sequence (P51114 whole entry, looked up): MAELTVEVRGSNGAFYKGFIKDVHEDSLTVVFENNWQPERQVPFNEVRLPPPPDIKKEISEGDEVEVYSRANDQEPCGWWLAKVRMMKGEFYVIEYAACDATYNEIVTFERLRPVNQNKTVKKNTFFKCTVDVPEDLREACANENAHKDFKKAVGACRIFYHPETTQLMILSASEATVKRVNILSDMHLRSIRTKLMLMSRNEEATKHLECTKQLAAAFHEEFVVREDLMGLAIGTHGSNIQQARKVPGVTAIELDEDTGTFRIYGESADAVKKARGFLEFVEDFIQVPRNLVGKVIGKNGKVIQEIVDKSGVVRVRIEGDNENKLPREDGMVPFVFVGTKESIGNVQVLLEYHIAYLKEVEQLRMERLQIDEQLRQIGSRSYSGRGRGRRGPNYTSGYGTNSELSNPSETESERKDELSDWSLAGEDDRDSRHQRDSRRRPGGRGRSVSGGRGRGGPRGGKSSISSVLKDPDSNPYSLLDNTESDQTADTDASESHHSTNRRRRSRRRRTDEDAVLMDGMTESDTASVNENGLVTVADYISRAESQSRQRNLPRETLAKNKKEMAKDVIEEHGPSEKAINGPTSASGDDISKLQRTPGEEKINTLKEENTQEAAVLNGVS
inactive: [1] -0.028 | [2] -0.016 | [3] -0.009 | [4] 0.04 | [5] 0.027

EPB41, A0A2R8Y783
inactive: [1] -0.056 | [2] -0.031 | [3] 0.142 | [4] -0.131 | [5] 0.033
